Screens as filed in PubChem.
The list is not random: actives were taken first. Their share in the collection is about 0.84%.
TR-FRET SRC-2 ct: flags TR-FRET format artefacts in PPARgamma SRC-2 recruitment agonist screen. TR-FRET artefact counter-screen; stronger effect = higher value. TR-FRET ratio at 8 µM. 0.4% of 200,000 active. AID 1049
PPARg SRC-1 ag: agonists of human PPARgamma SRC-1 coactivator recruitment. P37231. PPARgamma-SRC-1 coactivator recruitment biochemical assay. activation, % at 8 µM. 0.41% of 200,000 active; in the data active = activation above about 19%;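 also: 0% = DMSO and 100% = reference agonist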
Target sequence (P37231 whole entry, looked up): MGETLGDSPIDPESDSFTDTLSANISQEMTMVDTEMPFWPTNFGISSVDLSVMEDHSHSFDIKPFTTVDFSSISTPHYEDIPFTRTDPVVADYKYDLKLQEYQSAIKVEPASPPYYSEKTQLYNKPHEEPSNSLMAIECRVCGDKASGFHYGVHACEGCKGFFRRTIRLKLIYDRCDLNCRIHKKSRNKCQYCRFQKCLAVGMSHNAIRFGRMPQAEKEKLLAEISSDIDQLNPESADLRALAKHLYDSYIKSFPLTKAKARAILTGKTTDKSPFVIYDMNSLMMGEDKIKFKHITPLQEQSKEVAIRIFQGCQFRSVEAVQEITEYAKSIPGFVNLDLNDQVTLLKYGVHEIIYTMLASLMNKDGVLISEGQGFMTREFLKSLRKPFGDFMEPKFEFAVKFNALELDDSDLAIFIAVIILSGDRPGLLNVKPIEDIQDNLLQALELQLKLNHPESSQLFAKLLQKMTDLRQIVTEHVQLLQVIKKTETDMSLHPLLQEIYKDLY
SRC1 TRFRET art: TR-FRET artefact, counter-screen to PPARgamma/SRC-1 agonist assay; 0.34% of 99,000 active; TR-FRET ratio at 8 µM; TR-FRET detection artefact counter-screen, emission ratio; stronger effect = higher value; AID 1051; in the data active = TR-FRET ratio above about 2300
SRC3 TRFRET art: counter-screen for PPARgamma SRC-3 recruitment agonists: TR-FRET artefact; 0.39% of 99,000 active; PPARgamma/SRC-3 format; stronger effect = higher value; TR-FRET ratio at 8 µM
PPARg SRC-3 ag: promotes SRC-3 coactivator recruitment by human PPARgamma. P37231. biochemical PPARgamma/SRC-3 coactivator recruitment assay. activation, % at 8 µM. 0.26% of 200,000 active; in the data active = activation above about 23%;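 also: 0% = DMSO and 100% = reference agonist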
PPARg SRC2 recr: promotes SRC-2 coactivator recruitment by human PPARgamma. P37231. PPARgamma LBD-SRC-2 recruitment, biochemical. activation, % at 8 µM. 0.34% of 200,000 active. AID 1032; in the data active = activation above about 22%;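 also: 0% = vehicle and 100% = reference agonist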
* marks the source's active call; other numbers are inactive results; . = no result shown. Rule as the data show it, unless noted: active = TR-FRET ratio above about 2000; inactive = the rest.

SMILES	TR-FRET SRC-2 ct	PPARg SRC-1 ag	SRC1 TRFRET art	SRC3 TRFRET art	PPARg SRC-3 ag	PPARg SRC2 recr
Cc1ccc(-n2c(=S)[nH]c3sc4c(c3c2=O)CCC4)cc1	1859	8	2142	2074*	8	12
O=C(CSc1ncccc1-c1nc2ccccc2[nH]1)N1CCc2ccccc21	2650*	5	2802*	3407*	2	-8
Cc1ccccc1C(=O)NC1CCN(C(=O)Nc2ccccc2Cl)CC1	1508	0	1953	1636	3	4
CN(C)c1ccc(/C=C/c2ccncc2)cc1	1455	-4	.	.	10	3
COC(=O)c1ccc2nc(NC(=O)C(C)(C)C)sc2c1	1681	1	1915	1523	5	2
CC(C)N1CCN(Cc2ccc(Oc3ncccn3)cc2)CC1CCO (configuration not stated)	1545	21*	2154	1564	2	-4
O=C(CSc1c2c(nc3ccc(Cl)cc13)CCCC2)NCCCN1CCOCC1	1820	19	2131	2256*	14	20
COc1ccc(C2CC(c3ccccc3)=NN2C(=S)Nc2ccccc2)cc1 (configuration not stated)	2014*	14	2274	2233*	14	22
N#Cc1cc2c(nc1SCC(=O)Nc1sc3c(c1C#N)CCC3)CCCC2	1572	14	.	.	2	10
OC(C#CCN1CCCC1)(c1ccccc1)c1cccc(F)c1 (configuration not stated)	1613	1	1858	1768	7	26*
CC1Cc2ccccc2N1C(=O)CSc1nnc(-c2ccccc2)c(-c2ccccc2)n1 (configuration not stated)	3425*	-3	.	.	2	0
Cn1cnnc1SCc1ccc(C(=O)N=Nc2c(O)n(C)c3ccccc23)cc1	1643	8	1595	1751	3	23*
Cc1cc(C)nc(N/C(=N\S(=O)(=O)Cc2ccccc2)Nc2ccc(F)c(Cl)c2)n1	1649	2	1804	1582	5	11
CC(C)(C)NC(=O)C(c1c[nH]c2ccccc12)N(C(=O)Cn1nnc(-c2ccc(F)cc2)n1)c1cccc(O)c1 (configuration not stated)	1432	0	1635	1372	0	-5
Cc1cccc(Nc2ccc(C(=O)N3CCOCC3)cn2)c1	1985*	9	2076	1601	3	7
COCCNc1oc(-c2cccs2)nc1S(=O)(=O)c1ccc(C)cc1	1626	4	1747	1609	5	-4
CC(C)C[C@H](NC(=O)OC(C)(C)C)c1nnc(SCc2cccc(F)c2)o1	1571	15	.	.	6	0
Cc1cc(C(=O)N/N=C/c2ccc(O)c([N+](=O)[O-])c2)n[nH]1	1578	4	2220	1716	8	9
Cc1cc(C)nc(NC(=O)c2cc(-c3ccc(C)s3)nc3ccccc23)c1	1841	7	2309	2323*	3	5
CC(C)(C)c1cc[n+](CC(=O)Nc2cc(C(F)(F)F)ccc2N2CCOCC2)cc1	1622	-1	1471	1552	1	-3
N#Cc1cc2c(nc1SCc1ccc(Cl)cc1)CCCC2	1440	0	.	.	-10	1
O=C(CCc1ccc(Oc2cc([N+](=O)[O-])cc([N+](=O)[O-])c2)cc1)N1CCCCCC1	1389	1	1957	1405	-4	11
COc1cccc(C(=O)Nc2nc(-c3ccc(S(=O)(=O)N4CCOCC4)cc3)cs2)c1	2385*	0	.	.	16	4
Cn1cc(Br)c(C(=O)NNC(=O)c2ccc(Cl)cc2)n1	1393	3	1827	1561	-2	-10
S=C(Nc1ccc2nsnc2c1)NC1CCCCC1	1719	11	2457*	1898	9	6
Cc1cc(N2C3CCC2CC(O)(c2ccc(F)cc2)C3)nc(-c2ccccc2)n1 (configuration not stated)	1437	4	.	.	-9	-8
O=C(O)c1cccc(-n2c(-c3cnccn3)n[nH]c2=S)c1	1372	2	1651	1629	-1	1
Cc1ccc2nc(-c3ccc(NC(=S)NCCC(C)C)cc3)sc2c1	1682	14	.	.	21	41*
CS(=O)(=O)c1ccc(C(=O)Nc2ccc(N3CCCCC3)cc2)c(Cl)c1	1563	12	1810	1280	1	0
CCOc1ccc(NC(=O)Nc2cc(-c3ccccc3)sc2C(=O)OC)cc1	1494	5	1837	1594	-1	1
